Experimental findings from PubChem BioAssay are described below.

The subject of experiment [1] is Plasmodium falciparum Sir2 (PF13_0152, Sir2A). Put plainly: pfSir2 binders on small-molecule microarrays, primary screen, biochemical, small-molecule microarray, 635 nm fluorescence (AID 1098).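 Note: score merges spot fluorescence intensity with its signal-to-noise ratio.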 The settings on record: small-molecule microarray binding, fluorescence 635 nm; higher = more signal.
The nature of experiment [2]: small-molecule microarray binders of probe aDKK1, primary screen, biochemical, biotinylated probe, 635/667 nm fluorescence (AID 1099).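 Note: score merges 667nm spot fluorescence with signal to noise across triplicate slides; reference of the scale not given here.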 The settings on record: higher = more signal.
A short description of experiment [3]: small-molecule microarray binders of probe aCHRDL2, primary screen, biochemical, biotinylated probe, 635/667 nm fluorescence (AID 1100). The settings on record: higher = more signal.
A short description of experiment [4]: splicing luciferase reporter signal modulators, primary screen, spliceosome inhibition project, cell-based, HEK293, splice +/- reporter (AID 1101).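 Note: HEK293 cells carrying a splicing-competent luciferase reporter gene; test concentration not given here.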 As to conditions: luminescence, 24 h, higher = more signal, called active from +8 up or from −8 down.
Experiment [5] concerns the target Fibroblast growth factor 10 (Homo sapiens) (UniProt O15520). Kind of experiment: FGF10 binders on small-molecule microarrays, primary screen, biochemical, small-molecule microarray, 635 nm fluorescence (AID 1102). As to conditions: FGF10 binding, fluorescence 635 nm, higher = more signal.
Experiment [6] concerns glycogen synthase kinase-3 (GSK3A per assay name; protocol says GSK3B). Put plainly: GSK3 binders on small-molecule microarrays, primary screen, biochemical, small-molecule microarray, 635 nm fluorescence, GSK3A (AID 1103). Note: the record names both GSK3A and GSK3B. The settings on record: small-molecule microarray binding, fluorescence 635 nm; higher = more signal.
Experiment [7] has as its target Epidermal growth factor receptor (Homo sapiens) (UniProt P00533). Kind of experiment: EGFR binders on small-molecule microarrays, primary screen, biochemical, small-molecule microarray, 635 nm fluorescence (AID 1104).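 Note: score merges 667 nm emission intensity with spot signal to noise over triplicate slides.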 As to conditions: EGFR binding, higher = more signal.
Experiment [8] deals with Follistatin-related protein 3 (Homo sapiens) (UniProt O95633). Kind of experiment: FSTL3 binders on small-molecule microarrays, primary screen, biochemical, small-molecule microarray, 635 nm fluorescence (AID 1105).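 Note: score merges emission near 667 nm and signal to noise per printed spot across three slides.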 As to conditions: FSTL3 binding, higher = more signal.
Sequence of Follistatin-related protein 3 (Homo sapiens) (O95633 whole entry, looked up): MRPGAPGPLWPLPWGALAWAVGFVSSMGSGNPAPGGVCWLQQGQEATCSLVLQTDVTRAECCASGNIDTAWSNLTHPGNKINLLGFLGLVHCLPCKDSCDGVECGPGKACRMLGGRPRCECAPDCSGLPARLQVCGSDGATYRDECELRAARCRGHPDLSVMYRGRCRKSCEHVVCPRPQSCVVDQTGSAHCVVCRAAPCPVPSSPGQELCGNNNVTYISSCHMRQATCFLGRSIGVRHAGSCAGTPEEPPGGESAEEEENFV
The target in experiment [9] is Dickkopf-related protein 1 (Homo sapiens) (UniProt O94907). Put plainly: DKK1 binders on small-molecule microarrays, primary screen, biochemical, small-molecule microarray, 635 nm fluorescence scan (AID 1106).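 Note: score merges emission near 667 nm with signal to noise over three replicate slides.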 The settings on record: DKK1 binding, higher = more signal.
Sequence of Dickkopf-related protein 1 (Homo sapiens) (O94907 whole entry, looked up): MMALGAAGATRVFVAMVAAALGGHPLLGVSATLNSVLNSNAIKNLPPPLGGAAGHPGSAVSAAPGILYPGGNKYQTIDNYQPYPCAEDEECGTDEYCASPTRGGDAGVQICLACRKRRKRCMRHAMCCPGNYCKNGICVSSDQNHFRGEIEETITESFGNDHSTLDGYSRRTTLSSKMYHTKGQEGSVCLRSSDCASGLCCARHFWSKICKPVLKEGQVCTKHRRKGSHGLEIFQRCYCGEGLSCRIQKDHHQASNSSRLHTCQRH
Experiment [10] relates to Inhibin beta A chain (activin A). Kind of experiment: INHBA (activin A) binders on microarrays, primary screen, biochemical, small-molecule microarray, 635 nm fluorescence scan (AID 1107).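 Note: mouse activin A protein probed at 4.33 µg/mL on printed slides; score merges bound-protein fluorescence near 667 nm with spot signal-to-noise.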 As to conditions: small-molecule microarray binding, higher = more signal.

Activity calls are given as the source filed them.

Sequence of Fibroblast growth factor 10 (Homo sapiens) (O15520 whole entry, looked up): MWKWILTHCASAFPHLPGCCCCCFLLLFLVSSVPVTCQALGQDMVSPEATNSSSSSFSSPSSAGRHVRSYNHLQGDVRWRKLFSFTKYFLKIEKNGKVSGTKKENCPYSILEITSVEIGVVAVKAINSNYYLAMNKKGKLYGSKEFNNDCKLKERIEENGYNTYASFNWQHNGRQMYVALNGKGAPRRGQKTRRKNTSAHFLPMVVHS
Sequence of Epidermal growth factor receptor (Homo sapiens) (P00533 whole entry, looked up): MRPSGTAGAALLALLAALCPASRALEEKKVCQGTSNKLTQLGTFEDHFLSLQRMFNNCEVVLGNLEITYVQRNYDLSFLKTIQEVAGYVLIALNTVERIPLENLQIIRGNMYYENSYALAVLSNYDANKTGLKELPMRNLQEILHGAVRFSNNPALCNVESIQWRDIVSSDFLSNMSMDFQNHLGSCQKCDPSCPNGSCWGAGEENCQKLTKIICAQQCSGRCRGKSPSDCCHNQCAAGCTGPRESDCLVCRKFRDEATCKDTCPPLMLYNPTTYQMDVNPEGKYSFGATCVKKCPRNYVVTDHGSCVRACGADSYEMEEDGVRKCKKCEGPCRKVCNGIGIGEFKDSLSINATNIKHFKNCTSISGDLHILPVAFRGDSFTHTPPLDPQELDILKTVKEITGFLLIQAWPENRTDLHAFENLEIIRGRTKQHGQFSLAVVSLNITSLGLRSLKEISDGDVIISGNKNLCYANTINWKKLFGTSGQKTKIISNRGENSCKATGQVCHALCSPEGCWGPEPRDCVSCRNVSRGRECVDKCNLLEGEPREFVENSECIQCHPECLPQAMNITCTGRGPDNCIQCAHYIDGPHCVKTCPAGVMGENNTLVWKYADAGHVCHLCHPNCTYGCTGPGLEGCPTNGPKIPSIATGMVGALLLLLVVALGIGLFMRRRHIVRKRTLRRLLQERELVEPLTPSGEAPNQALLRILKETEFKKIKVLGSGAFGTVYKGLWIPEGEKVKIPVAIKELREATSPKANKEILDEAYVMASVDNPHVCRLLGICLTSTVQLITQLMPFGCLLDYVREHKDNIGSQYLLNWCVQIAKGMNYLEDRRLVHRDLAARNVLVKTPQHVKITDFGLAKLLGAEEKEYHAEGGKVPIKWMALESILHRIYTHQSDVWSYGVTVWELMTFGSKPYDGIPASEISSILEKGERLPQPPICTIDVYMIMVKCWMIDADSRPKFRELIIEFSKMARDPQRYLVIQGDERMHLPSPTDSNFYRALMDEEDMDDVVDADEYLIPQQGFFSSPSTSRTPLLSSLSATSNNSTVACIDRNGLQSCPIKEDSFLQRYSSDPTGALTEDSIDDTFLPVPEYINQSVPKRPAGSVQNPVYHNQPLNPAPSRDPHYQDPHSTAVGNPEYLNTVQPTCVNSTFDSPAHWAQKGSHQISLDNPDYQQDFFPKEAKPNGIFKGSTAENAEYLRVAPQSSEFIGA

Regarding `CCCC[C@@H]1C[C@H]1[C@@H](NC(=O)c1ccccc1)c1ccc(C(=O)OC)cc1`, the composite z-score in experiment [1] was 0.798; in experiment [2] it was 0.393; in experiment [3], 1.18; in experiment [5], -0.358; in [6], -0.534; in experiment [7], -1.38. For the same compound, the composite z-score was -0.668 in experiment [8], -1.57 in experiment [9] and 1.19 in [10]. The z-score in experiment [4] was -2.47 (inactive).
On to `Cc1ccc(N2C(=O)c3ccccc3[C@@H](C(=O)NC3CC3)[C@@H]2c2ccc(CO)cc2)nc1`, for which the composite z-score in experiment [1] is 1.24; in experiment [2], -0.201; in [3], 0.908; in experiment [5], -1.5; in [6], -0.968; in experiment [7], -1.58. The composite z-score in experiment [8] is -1.38; in experiment [9], -2.23; in [10], -0.314. Further, in [4], the z-score is 0.942 (inactive).
On to `O=C1NC(=O)C2C1C=CC(C(O)c1cc(C(F)(F)F)cc(C(F)(F)F)c1)N2Nc1ccccn1` (stereo not given), for which the composite z-score in experiment [1] is 1.57; in experiment [2], -0.0616; in experiment [3], -0.387; in experiment [5], 0.163; in [6], -0.164; in experiment [7], 0.22. The composite z-score turned out to be 0.431 in [8], 0.0665 in [9] and 1.33 in [10]. The z-score in experiment [4] is 1.35 (inactive).
In the case of `CCCC[C@H]1OB(O)C[C@H]2C1=C(COC)Cn1c(=O)n(-c3ccccc3)c(=O)n12`, the composite z-score was -0.0483 in experiment [1]; -0.383 in experiment [2]; -0.738 in [3]; 0.516 in [5]; 0.302 in experiment [6]; 0.54 in experiment [7]. In addition, the composite z-score in [8] turned out to be 0.517; in experiment [9], 0.465; in experiment [10], 0.95. The z-score in experiment [4] was 0.271 (inactive).
As to `CCCCCCc1nc(-c2ccc(OC)nc2)cc2c1[Si](C(C)C)(C(C)C)O[C@H]2c1ccccc1`, the composite z-score in experiment [1] was 1.33; in experiment [2], -0.0653; in experiment [3], -0.459; in experiment [5], 0.289; in experiment [6] it was -0.0539; in [7] it was 0.31. Moreover, the composite z-score in [8] amounted to 0.633; in experiment [9], 0.117; in experiment [10], 0.318. In experiment [4], the z-score was -0.0107 (inactive).
Consider `CCOC(=O)C[C@H]1[C@H](OC(=O)c2ccc(C(=O)c3ccccc3)cc2)[C@@H](NC(=O)c2ccc3ccccc3n2)c2cc(OCCCO)ccc2N1C(=O)c1ccccc1`, for which the composite z-score was 0.772 in experiment [1]; 0.177 in [2]; 0.628 in experiment [3]; 0.719 in [5]; 1.28 in experiment [6]; -0.278 in [7]. Also, the composite z-score in experiment [8] is 0.806; in experiment [9], 0.271; in [10] it was -0.177. In addition, the z-score in experiment [4] was 0.305 (inactive).
As to `CCN(CC)c1ccc(N2CC=CC34O[C@@H]5C=CCCOC(=O)C5[C@H]3C(=O)N(CCCCCCO)[C@@H]4C2=O)cc1` (stereo not given in full), the composite z-score is 1.93 in experiment [1]; -0.0776 in experiment [2]; 0.414 in [3]; -1.26 in experiment [5]; -0.39 in experiment [6]; -0.661 in experiment [7]. In addition, the composite z-score in experiment [8] is -0.879; in experiment [9] it was -0.555; in [10] it was 0.816. Further, the z-score in [4] is -1.98 (inactive).
In the case of `C=C(CCCC)/C(=C/C[C@@H](OC(C)=O)c1ccc(OCCO)cc1)c1cnc2ccccc2c1`, the composite z-score is 0.619 in experiment [1]; -0.12 in experiment [2]; 0.149 in [3]; 0.628 in [5]; -0.174 in experiment [6]; 0.401 in [7]. For the same compound, the composite z-score in [8] was 1.12; in experiment [9], 0.698; in experiment [10], 1.53. In addition, in experiment [4], the z-score is -0.27 (inactive).
With `C=C(/C(=C/C[C@H](OC(C)=O)c1ccc(CO)o1)c1cc(C(=O)OC)ccc1OC)C(C)C`, the composite z-score in experiment [1] was -0.415; in [2], -0.0153; in experiment [3], -0.0899; in experiment [5], 0.505; in experiment [6], -0.196; in [7], -0.455. Also, the composite z-score was found to be 0.397 in [8], 0.0625 in experiment [9] and 0.463 in [10]. The z-score in experiment [4] was -0.0448 (inactive).
`COc1cc(COC(C)=O)ccc1OC(C)=O`: the composite z-score in experiment [1] turned out to be 0.0968; in experiment [2], 1.85; in experiment [3], 0.285; in experiment [5], 0.301; in experiment [6], 0.578; in [7], 1.04. The composite z-score in experiment [8] turned out to be 0.505; in [9], 1.17; in experiment [10], 0.47. Moreover, in experiment [4], the z-score was -0.309 (inactive).
As to `C=CCOC(=O)[C@H]1[C@@H]2C(=O)O[C@@H](c3ccccc3)[C@@H](c3ccccc3)N2[C@@H](c2ccc(OCCOC(=O)[C@H]3C[C@H]4C(=O)N[C@@H](CCCCNC(C)=O)C(=O)N4[C@H]3c3cccc(OCCO)c3)cc2)[C@]12C(=O)Nc1ccccc12`, the composite z-score was 1.42 in experiment [1]; -0.194 in experiment [2]; 0.285 in [3]; 1.31 in experiment [5]; 1.32 in [6]; 0.674 in [7]. In addition, the results for the composite z-score in [8], in experiment [9] and in experiment [10] were 0.775, 0.824 and 0.134, respectively. In addition, in experiment [4], the z-score is 0.29 (inactive).
Consider `COCCOC(=O)N1C(=O)[C@@]2(c3cc(C#Cc4ccc(OC)cc4)ccc31)[C@H](c1ccccc1OCCO)N1[C@H](c3ccccc3)[C@H](c3ccccc3)OC(=O)[C@H]1[C@@H]2C(=O)NC[C@H](O)c1ccccc1`, for which the composite z-score in experiment [1] stood at 1.23; in experiment [2], 0.201; in experiment [3] it was 0.145; in experiment [5], 1.14; in [6] it was 0.748; in [7] it was 0.544. Also, the composite z-score came out at 1.43 in experiment [8], 0.696 in experiment [9] and 0.53 in experiment [10]. Moreover, the z-score in [4] was -0.352 (inactive).
For the compound `COC(=O)[C@@]1(Cc2ccc(OC)cc2)[C@H]2c3cc(C(=O)N(C)C)n(C)c3C[C@H]2CN1C(=O)c1ccccc1`, the composite z-score in [1] came out at 0.843; in experiment [2], 0.928; in [3], 1.28; in experiment [5], 0.924; in experiment [6], 0.789; in [7] it was 0.534. Further, the composite z-score in [8] is 1.33; in experiment [9], -0.105; in [10], 0.511. Also, in experiment [4], the z-score was -1.96 (inactive).
In the case of `C=C(CCCC)/C(=C/C[C@@H](OC(=O)c1ccncc1)c1ccc(OCCO)cc1)c1cc(C(=O)OC)ccc1OC`, the composite z-score in experiment [1] was 0.0247; in experiment [2], 0.0101; in [3], -0.287; in [5], 0.876; in experiment [6] it was 0.605; in experiment [7] it was -0.0331. For the same compound, the composite z-score was 0.937 in experiment [8], 0.135 in experiment [9] and 0.218 in [10]. In addition, in experiment [4], the z-score was 0.489 (inactive).
